Test results published in PubChem BioAssay (Tox21).
“And” between values parts separate entries of the source, which are not always exact repeats. Identical values can stand only once. Records with an inconclusive call do not appear. Some structures have more than one record in an assay (separate samples or runs), and their calls can disagree. The source made the active and inactive calls. Unless noted, calls come from the whole dose curve; as a rule, active = well fitted curve in the direction sought with a large enough effect in the repeat runs; inconclusive = weak or mixed curves; inactive = no such curve, though single readings can be large; an effect the other way counts as inactive or inconclusive.

Assays:
[1] = qHTS assay to identify aromatase inhibitors - cell viability counter screen (AID 743084); conditions: MCF-7 aro ERE viability, CellTiter-Fluor, 24 h; series mostly up to 70.3 µM;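 note: cells stimulated with testosterone during compound exposure; nearly all actives have a fitted effect of over 55% in size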; note: potency is the fitted concentration of half-maximal effect
[2] = target: Aryl hydrocarbon receptor (Homo sapiens) (UniProt P35869); test: qHTS assay to identify small molecule that activate the aryl hydrocarbon receptor (AhR) signaling pathway (AID 743085); conditions: HepG2 AhR-luc (HG2L7.5c1), luciferase, 24 h; series mostly up to 70.3 µM; note: nearly all actives have a fitted effect of over 15% in size; note: potency is the fitted concentration of half-maximal effect;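 for activation: HG2L7.5c1 human HepG2 liver cells with stably integrated DRE-driven firefly reporter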
Chain of Aryl hydrocarbon receptor (Homo sapiens) (P35869 whole entry, looked up): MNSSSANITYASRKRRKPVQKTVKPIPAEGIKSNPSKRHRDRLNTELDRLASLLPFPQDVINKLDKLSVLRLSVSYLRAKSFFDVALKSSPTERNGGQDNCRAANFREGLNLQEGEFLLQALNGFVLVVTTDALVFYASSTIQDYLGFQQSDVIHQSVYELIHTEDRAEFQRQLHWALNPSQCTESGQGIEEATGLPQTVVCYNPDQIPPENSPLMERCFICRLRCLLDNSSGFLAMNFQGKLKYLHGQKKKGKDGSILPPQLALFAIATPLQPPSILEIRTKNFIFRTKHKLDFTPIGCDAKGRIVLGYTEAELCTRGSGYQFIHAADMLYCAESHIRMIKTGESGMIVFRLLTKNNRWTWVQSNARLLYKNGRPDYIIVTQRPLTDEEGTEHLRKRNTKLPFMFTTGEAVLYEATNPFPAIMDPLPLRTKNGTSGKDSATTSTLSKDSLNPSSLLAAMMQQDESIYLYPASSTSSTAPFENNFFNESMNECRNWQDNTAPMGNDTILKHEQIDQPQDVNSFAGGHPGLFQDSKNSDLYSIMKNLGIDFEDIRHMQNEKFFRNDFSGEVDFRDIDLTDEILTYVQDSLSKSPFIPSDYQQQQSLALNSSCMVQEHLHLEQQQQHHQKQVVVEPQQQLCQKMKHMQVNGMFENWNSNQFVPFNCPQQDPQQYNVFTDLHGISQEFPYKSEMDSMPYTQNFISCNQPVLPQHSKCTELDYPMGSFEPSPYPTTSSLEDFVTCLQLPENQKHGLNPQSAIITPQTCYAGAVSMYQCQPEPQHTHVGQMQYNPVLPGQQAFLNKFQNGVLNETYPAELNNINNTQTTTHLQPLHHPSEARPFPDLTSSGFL
Method in brief: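 HepG2 cells stably carrying a 20-DRE firefly luciferase reporter (HG2L7.5c1) treated with compound for 24 hr at 37C. Luciferase read by ONE-Glo luminescence, with CellTiter-Fluor viability read first.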

[3] = qHTS assay to identify small molecule that activate the aryl hydrocarbon receptor (AhR) signaling pathway - cell viability counter screen (AID 743086); conditions: HepG2-AhR-luc viability, CellTiter-Fluor, 24 h; series mostly up to 70.3 µM; note: nearly all actives have a fitted effect of over 45% in size; note: potency is the fitted concentration of half-maximal effect
Method in brief: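 Cytotoxicity counter screen: CellTiter-Fluor signal (30 min, 37 C) in 4000 HepG2 cells/well carrying the DRE-luciferase reporter, following 24 h compound exposure at 37 C.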

[4] = target: Peroxisome proliferator-activated receptor gamma (Homo sapiens) (UniProt P37231); test: qHTS assay to identify small molecule agonists of the peroxisome proliferator-activated receptor gamma (PPARg) signaling pathway (AID 743094; active = well fitted activation curve with a large enough effect in the signal ratio in the repeat runs, not every such curve was filed as active; the % refers to the signal ratio; note: potency is the fitted concentration of half-maximal effect); conditions: HEK293H PPARg-UAS-bla, beta-lactamase FRET ratio, 17 h; series mostly up to 57 µM
Chain of Peroxisome proliferator-activated receptor gamma (Homo sapiens) (P37231 whole entry, looked up): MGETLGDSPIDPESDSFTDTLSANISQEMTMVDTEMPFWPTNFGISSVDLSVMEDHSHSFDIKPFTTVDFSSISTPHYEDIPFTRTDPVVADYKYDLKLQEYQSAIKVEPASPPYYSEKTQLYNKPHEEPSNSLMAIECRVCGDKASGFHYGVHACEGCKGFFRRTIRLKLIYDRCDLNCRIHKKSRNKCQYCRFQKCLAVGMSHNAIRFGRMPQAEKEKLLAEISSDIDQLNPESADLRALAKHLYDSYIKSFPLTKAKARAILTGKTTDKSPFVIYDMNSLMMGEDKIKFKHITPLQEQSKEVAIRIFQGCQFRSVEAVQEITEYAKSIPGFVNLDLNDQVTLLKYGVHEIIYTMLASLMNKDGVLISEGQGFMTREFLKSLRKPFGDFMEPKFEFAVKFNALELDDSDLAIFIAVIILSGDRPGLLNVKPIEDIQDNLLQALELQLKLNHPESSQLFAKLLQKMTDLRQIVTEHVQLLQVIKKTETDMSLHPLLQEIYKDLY
Method in brief: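 Stably transfected HEK293H cells (GeneBLAzer PPARg UAS-bla) were incubated with test substances for 17 h at 37C after a 5 h pre-incubation; beta-lactamase activity was then detected by FRET substrate fluorescence.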

[5] = target: Peroxisome proliferator-activated receptor gamma (Homo sapiens) (UniProt P37231); test: qHTS assay to identify small molecule antagonists of the peroxisome proliferator-activated receptor gamma (PPARg) signaling pathway (AID 743191; calls by dose curve; note: nearly all actives have a fitted effect of over 30% in size; note: potency is the fitted concentration of half-maximal effect); conditions: HEK293H PPARg-UAS-bla, beta-lactamase ratio, antagonist, 17 h; series mostly up to 62.6 µM
Method in brief: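 Beta-lactamase reporter under UAS control in HEK293H PPARg-bla cells; compound treatment 17 h at 37C. Read-out: fluorescence intensity after 1 h room-temperature incubation with LiveBLAzer B/G FRET substrate.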

[6] = qHTS assay to identify small molecule antagonists of the peroxisome proliferator-activated receptor gamma (PPARg) signaling pathway - cell viability counter screen (AID 743194); conditions: PPARg-bla HEK293H viability, CellTiter-Glo luminescence, 17 h, co-treated with 50 nM rosiglitazone; series mostly up to 62.6 µM; note: nearly all actives have a fitted effect of over 55% in size; note: potency is the fitted concentration of half-maximal effect
Method in brief: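 Viability was measured as CellTiter-Glo luminescence in GeneBLAzer PPARg UAS-bla HEK293H cells. These cells had been exposed 17 h at 37 C to compounds together with rosiglitazone at 50 nM final, with the beta-lactamase readout taken in the same wells.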

[7] = qHTS assay for small molecule agonists of the antioxidant response element (ARE) signaling pathway (AID 743202; active = well fitted activation curve with a large enough effect in the signal ratio in the repeat runs, not every such curve was filed as active; the % refers to the signal ratio; note: potency is the fitted concentration of half-maximal effect); conditions: HepG2 ARE-bla reporter, beta-lactamase FRET, 16 h; series mostly up to 73.3 µM
Method in brief: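 An ARE-responsive beta-lactamase gene stably integrated in HepG2 cells serves as reporter. After 5 h plating and 16 h compound incubation at 37 C, fluorescence of the B/G FRET substrate was measured.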

[8] = qHTS assay for small molecule agonists of the antioxidant response element (ARE) signaling pathway - cell viability counter screen (AID 743203; calls by dose curve; note: nearly all actives have a fitted effect of over 55% in size; note: potency is the fitted concentration of half-maximal effect); conditions: ARE-bla HepG2 viability, CellTiter-Glo luminescence, 16 h; series mostly up to 73.3 µM
Method in brief: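 Cells (ARE-bla HepG2, 2,000/well) receive DMSO-dissolved compounds after a 5 hrs rest. Plates incubate 16 hrs at 37C/5% CO2. CellTiter-Glo luminescence is then recorded after 30 min at room temperature.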

[9] = qHTS assay for small molecule activators of the heat shock response signaling pathway - cell viability counter screen (AID 743209); conditions: HSE-bla HeLa viability, CellTiter-Glo luminescence, 5 h; series mostly up to 62.6 µM; note: nearly all actives have a fitted effect of over 50% in size; note: potency is the fitted concentration of half-maximal effect
Method in brief: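 Quantitative HTS format, Tox21 10K library. HeLa cells carrying an HSE-driven beta-lactamase reporter were treated 5 h at 37 C, then assessed for viability by CellTiter-Glo luminescence.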

[10] = qHTS assay for small molecule activators of the heat shock response signaling pathway (AID 743210; active = well fitted activation curve with a large enough effect in the signal ratio in the repeat runs, with a control signal flat, not every such curve was filed as active; the % refers to the signal ratio;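 note: HeLa cells with beta-lactamase reporter driven by heat shock elements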); conditions: HeLa HSE-bla reporter, beta-lactamase ratio, 5 h; series mostly up to 62.6 µM
Method in brief: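 In HSE-bla HeLa cells, 5 h compound incubation (37 C) precedes addition of LiveBLAzer B/G substrate; after 2.5 h at room temperature, fluorescence intensity indicates reporter induction.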

Measured: Potency

CC1COc2c(N3CCN(C)CC3)c(F)cc3c(=O)c(C(=O)O)cn1c23 (stereo not given)
inactive: all assays above

CC(=O)CC(=O)Nc1ccc2[nH]c(=O)[nH]c2c1
inactive: all assays above

CCc1cc(C(C)(C)C)c(O)c(C(C)(C)C)c1
inactive: all assays above

CCC[C@H](N[C@@H](C)C(=O)N1[C@H](C(=O)O)C[C@@H]2CCCC[C@@H]21)C(=O)OCC
inactive: all assays above

Cc1scc2c1N(C(=O)CN1CCN(C)CC1)c1ccccc1NC2=O
inactive: all assays above

C=CC(=O)OCCCCCCCC
inactive: all assays above

NC12CC3CC(CC(C3)C1)C2
not listed: [10]
inactive: all other assays above

O=C(Oc1ccccc1)c1ccccc1O
inactive: all assays above

CC(=O)C1=C(C)[C@@H]2C[C@@]3(C1)[C@H](C)CC[C@H]3C2(C)C
inactive: all assays above

CCN1CCCC1CNC(=O)c1cc(S(=O)(=O)CC)c(N)cc1OC (stereo not given)
inactive: all assays above

C=C(C)C1CC=C(C)C(OC(C)=O)C1 (stereo not given)
inactive: all assays above

c1ccc2cc3c(ccc4ccccc43)cc2c1
active: [2] 4.34 µM and 6.86 µM | [7] 6.11 µM
inactive: all other assays above

CCOc1ccc2c(c1)C(C)=CC(C)(C)N2
active: [4] 21.3 µM | [7] 61.1 µM
not listed: [10]
inactive: all other assays above

O=C(O)CP(=O)(O)O
inactive: all assays above

C[N+]1([O-])CCOCC1
inactive: all assays above

Cc1cc(C2(c3cc(C)c(O)cc3C)OS(=O)(=O)c3ccccc32)c(C)cc1O
30.6 µM (active) and inactive: [2]
active: [1] 21.7 µM and 24.3 µM | [3] 19.3 µM and 21.7 µM
not listed: [10]
inactive: all other assays above

Cc1cccc(O)c1C
inactive: all assays above

CC(=O)N[C@@H](CS)C(=O)O
inactive: all assays above

CCC(=O)/C=C/C1C(C)=CCCC1(C)C (stereo not given)
inactive: all assays above

CCCNC(C)C(=O)Nc1ccccc1C (stereo not given)
inactive: all assays above

CC(C)CCOCc1ccccc1
inactive: all assays above

NCCCCCC(=O)O
inactive: all assays above

CC1COC(=O)O1 (stereo not given)
inactive: all assays above

COC(=O)/C=C/c1ccccc1
inactive: all assays above

c1ccc2c(c1)CCCC2C1=NCCN1 (stereo not given)
inactive: all assays above

CC(C(O)c1ccc(O)cc1)N1CCC(Cc2ccccc2)CC1 (stereo not given)
inactive: all assays above

CCn1c2ccccc2c2cc(N)ccc21
active: [2] 9.59 µM and 9.69 µM and 3.06 µM
not listed: [10]
inactive: all other assays above

O=C1NCC2(CCN(CCc3ccccc3)CC2)O1
inactive: all assays above

Cc1ccnc2c1NC(=O)c1cccnc1N2C1CC1
inactive: all assays above

O=C(OCc1ccccc1)c1ccc(O)cc1
active: [5] 43.6 µM
inactive: all other assays above

NNCCc1ccccc1
active: [2] 10.1 µM and 30.7 µM
inactive: all other assays above

C1COC(NC(C2CC2)C2CC2)=N1
inactive: all assays above

Cc1cccc([N+](=O)[O-])c1C(=O)O
inactive: all assays above

OCCN1CCNCC1
inactive: all assays above

Nc1cc(S(=O)(=O)O)cc2cc(S(=O)(=O)O)cc(O)c12
not listed: [10]
inactive: all other assays above

CCC(C)(Oc1ccc(C2(c3ccc(OC(C)(CC)C(=O)O)cc3)CCCCC2)cc1)C(=O)O (stereo not given)
inactive: all assays above

Cc1ccc(-c2cc(C(F)(F)F)nn2-c2ccc(S(N)(=O)=O)cc2)cc1
61.1 µM (active) and inactive: [8]
active: [7] 26.6 µM
inactive and 54.3 µM (active): [1]
inactive: all other assays above

CC(=O)Nc1ccc(C(=O)CCl)cc1
inactive and 3.89 µM (active): [9]
active: [1] 7.7 µM | [6] 13.8 µM | [7] 34.6 µM
inactive and 19.3 µM (active): [8]
not listed: [5]
inactive: all other assays above

O=C(O)c1cc(Cl)cc(Cl)c1
not listed: [5]
inactive: all other assays above

COc1ccc(Cc2cnc(N)nc2N)cc1OC
not listed: [5]
inactive: all other assays above

NC(=Nc1ccccc1)Nc1ccccc1
active: [3] 6.11 µM | [7] 13.3 µM
inactive and 19.3 µM (active): [2]
not listed: [8]
inactive: all other assays above

CCN(CC)C(=O)Nc1ccc(OCC(O)CNC(C)(C)C)c(C(C)=O)c1 (stereo not given)
inactive: all assays above

CC(C)(C)NCC(O)c1cc(O)cc(O)c1 (stereo not given)
not listed: [5]
inactive: all other assays above
